From the supplement of paper PMC6555819

Experiments:
Test in all cases: PBM binding z-score (relative to random genomic background probes); higher = stronger binding; sequences stand for … in GC…GCGATTGACAGCGTAGAATGAAGG
[1] = test system: FXR:RXRa (NR concentration 270 nM, RXRa partner concentration 90 nM)
Procedure, shortened: (§1)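 Binding z-scores were set against random background probes. The data came from custom Agilent 4×180K protein-binding microarrays carrying double-stranded probes with 34-nt variable regions, incubated 1 h with ligand-free nuclear receptor dimers. Partner-specific antibodies detected binding, and scanned fluorescence was regression-normalized.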

[2] = test system: LXRa:RXRa (NR concentration 270 nM, RXRa partner concentration 90 nM)
Procedure, shortened: as §1

[3] = test system: LXRa homodimer (NR concentration 270 nM)
Procedure, shortened: as §1

[4] = test system: LXRb:RXRa (NR concentration 270 nM, RXRa partner concentration 90 nM)
Procedure, shortened: as §1

[5] = test system: LXRb homodimer (NR concentration 270 nM)
Procedure, shortened: as §1

[6] = test system: PPARa:RXRa (NR concentration 270 nM, RXRa partner concentration 90 nM)
Procedure, shortened: as §1

[7] = test system: PPARg:RXRa (NR concentration 180 nM, RXRa partner concentration 90 nM)
Procedure, shortened: as §1

[8] = test system: PPARg:RXRa 270nM:90nM, anti-RXR (NR concentration 270 nM, RXRa partner concentration 90 nM)
Procedure, shortened: as §1

[9] = test system: PPARg:RXRa 30nM:10nM, anti-RXR (NR concentration 30 nM, RXRa partner concentration 10 nM)
Procedure, shortened: as §1

[10] = test system: PPARg:RXRa 90nM:30nM, anti-RXR (NR concentration 90 nM, RXRa partner concentration 30 nM)
Procedure, shortened: as §1

[11] = test system: PPARg:RXRa DBDmut IVT, anti-RXR (DBD mutation: RXRa K156A/R161A, NR concentration 270 nM, RXRa partner concentration 90 nM)
Procedure, shortened: as §1

[12] = test system: PPARg:RXRa IVT, anti-PPARg (NR concentration 270 nM, RXRa partner concentration 90 nM)
Procedure, shortened: as §1

[13] = test system: PPARg DBDmut:RXRa IVT, anti-PPARg (DBD mutation: PPARg1 K132A/R137A, NR concentration 270 nM, RXRa partner concentration 90 nM)
Procedure, shortened: as §1

[14] = test system: PPARg DBDmut IVT, anti-PPARg (DBD mutation: PPARg1 K132A/R137A, NR concentration 270 nM)
Procedure, shortened: as §1

[15] = test system: PPARg homodimer (NR concentration 180 nM)
Procedure, shortened: as §1

[16] = test system: PXR:RXRa (NR concentration 270 nM, RXRa partner concentration 90 nM)
Procedure, shortened: as §1

[17] = test system: PXR homodimer (NR concentration 270 nM)
Procedure, shortened: as §1

[18] = test system: RARa:RXR (NR concentration 270 nM, RXRa partner concentration 90 nM)
Procedure, shortened: as §1

[19] = test system: RARa homodimer (NR concentration 270 nM)
Procedure, shortened: as §1

[20] = test system: RARb:RXRa (NR concentration 270 nM, RXRa partner concentration 90 nM)
Procedure, shortened: as §1

| Sequence | PBM binding z-score [1] | PBM binding z-score [2] | PBM binding z-score [3] | PBM binding z-score [4] | PBM binding z-score [5] | PBM binding z-score [6] | PBM binding z-score [7] | PBM binding z-score [8] | PBM binding z-score [9] | PBM binding z-score [10] | PBM binding z-score [11] | PBM binding z-score [12] | PBM binding z-score [13] | PBM binding z-score [14] | PBM binding z-score [15] | PBM binding z-score [16] | PBM binding z-score [17] | PBM binding z-score [18] | PBM binding z-score [19] | PBM binding z-score [20] |
| --- | --- | --- | --- | --- | --- | --- | --- | --- | --- | --- | --- | --- | --- | --- | --- | --- | --- | --- | --- | --- |
| ACTTACGGGTCAACGAGGTTATAGCACGCGTATA | 6.51 | 5.39 | 0.989 | 4.36 | 0.794 | 5.52 | 5.71 | 5.48 | 2.87 | 4.14 | 3.5 | 4.09 | 1.65 | 1.55 | 2.55 | 5.1 | 3.34 | 5.39 | 1.16 | 4.13 |
| CCGAATGGGGCAGAAAGGTTACCATACCATCCGG | 0.445 | 0.679 | 0.189 | 0.904 | -0.832 | 2.53 | 2.67 | 4.16 | 2.22 | 3.95 | 0.269 | 1 | -1.13 | -0.938 | 0.818 | 1.11 | 0.134 | 1.8 | -0.0696 | 1.89 |
| AATACAGGGTCACTAGGGCAGAGTAGGTACGAAT | 6.65 | 5.17 | 1.38 | 4.23 | 1.51 | 5.86 | 8.85 | 6.78 | 3.79 | 6.46 | 4.88 | 6.25 | 2.07 | 2.29 | 3.08 | 3.51 | 1.1 | 4.65 | 1.32 | 4.27 |
| ACTAGTTGGTCAGCTGAGGTCCCACACAATTCGG | 0.639 | -0.375 | -0.16 | -0.219 | 0.179 | -0.1 | 0.275 | -0.102 | -0.52 | -0.3 | 0.847 | 1.02 | -0.38 | 1.01 | 0.419 | 0.0973 | -0.424 | 0.479 | -0.0479 | 0.921 |
| ATACCAAGGTGATCGTGAGGTAGTTGATACTAAC | 0.206 | -0.121 | -0.314 | -0.148 | -0.349 | 0.00448 | 0.267 | -0.218 | -0.0247 | -0.173 | 0.454 | 0.993 | 1.09 | 0.92 | -0.0605 | -0.117 | 0.172 | -0.156 | 0.171 | 0.566 |
| AGAACGAGGGCACACTGAGTTGATAGCAGAGTAG | 0.801 | 0.517 | -0.135 | 0.356 | -0.454 | 2.02 | 1.96 | 1.64 | 0.493 | 1.01 | 3.87 | 3.8 | 0.337 | 0.314 | 0.871 | 1.29 | 0.305 | 0.924 | 0.142 | 2.16 |
| GTTAGTTGGTCAGTAAAAGGTCACACACCGGTCG | 3.73 | 4.28 | 5.17 | 3.94 | 1.41 | 4.6 | 3.42 | 4.81 | 2.66 | 4.18 | 2.02 | 3.66 | 1.57 | 0.79 | 5.74 | 5.26 | 1.74 | 6.27 | 3.99 | 4.39 |
| CCTTACGGGTCACTCCAGGTTATAGCTTCGGAGT | 5.46 | 7.43 | 1.7 | 4.64 | 0.284 | 4.05 | 3.22 | 3.66 | 1 | 2.17 | 3.23 | 3.56 | 0.585 | 0.163 | 2.23 | 4.98 | 0.446 | 3.52 | 1.34 | 3.72 |
| ATACCAAGGTGATCGGGAGGTCGTTGATACTAAC | 1.36 | 0.921 | 0.848 | 1.34 | 0.329 | 1.55 | 0.591 | 0.404 | 0.193 | 0.12 | 0.345 | 1.15 | 0.229 | 0.179 | 1.3 | 2.92 | 1.26 | 2.08 | 0.622 | 1.31 |
| CCTAGTTGGTCAAGGTCACAGACGCTATAGGTAC | 4.56 | 3.92 | 1.56 | 3.6 | 0.603 | 4.38 | 3.54 | 3.88 | 1.54 | 2.79 | 2.26 | 3.92 | 0.729 | 0.0985 | 3.27 | 4.21 | 2.19 | 4.66 | 2.61 | 4.28 |
| CCGACTGGTGCATAAGGTTACCATAAGCCAGCCC | 0.236 | 1.78 | 0.0222 | 0.722 | -0.632 | 1.04 | 0.64 | 1.03 | -0.311 | 0.705 | -0.572 | -0.302 | -0.529 | -1.4 | 0.502 | 0.475 | -0.018 | 1.18 | 0.243 | 0.928 |
| TAGCCTAGGTCAGATTGGGCCAGTATACGCTATA | 2.65 | 1.25 | -0.472 | 0.995 | -0.0361 | 1.43 | 0.564 | 0.735 | -0.437 | -0.114 | 0.821 | 1.47 | -0.745 | -0.0991 | 0.692 | 0.48 | -0.72 | 0.891 | -0.737 | 3.16 |
| TCTTGTTGATCAAGCAGGTTAAGAAAGCCTGAGT | 0.36 | 0.33 | -0.00348 | 0.357 | -0.269 | 0.497 | -0.685 | 1.11 | 2.49 | 1.96 | 1.34 | 0.182 | -0.406 | 0.392 | 0.2 | 0.29 | 0.159 | 0.176 | -0.0111 | 0.317 |
| TCATATAGGTAATACAGGTGACAGTCGGCATCTA | 1.08 | 1.27 | 0.299 | 0.966 | 0.0585 | 1.77 | 1.81 | 2.52 | 3.86 | 3.05 | 4.18 | 3.85 | 1.35 | 1.53 | 1.04 | 0.765 | 0.723 | 1 | 1.35 | 0.683 |
| GCAGACAGGTGGAACGCAGGTAACTCAGGGTGGC | -0.427 | -0.547 | -0.822 | -0.84 | -1.13 | -0.427 | 0.342 | -0.6 | -0.85 | -1.06 | -0.523 | -0.717 | -1.02 | -1.2 | -0.728 | -0.719 | -0.596 | -0.428 | -1.35 | -0.55 |
| CTCGAAAGGTCGGTTGAGGTGAGGATACGGATAA | 3.07 | 1.84 | -0.0492 | 1.43 | -0.104 | 2.68 | 0.677 | 1.09 | 0.294 | 1.02 | -0.21 | 1.07 | 0.312 | -0.445 | 1.24 | 3.06 | 0.154 | 2.64 | 0.262 | 3.18 |
| TAATATAGGTAAATGCTAGGTGAAAGTCCGATCT | 0.659 | 0.683 | 0.391 | 0.477 | 0.54 | 2.09 | 2.64 | 2.55 | 1.74 | 1.99 | 5.57 | 5.11 | 2.14 | 2.14 | 1.2 | 0.298 | 0.623 | 0.771 | 1.52 | 0.389 |
| CGAACTAGGTCATTGACAGGAAAGTGAATAGTAA | 4.94 | 2.6 | 0.115 | 2.01 | -0.078 | 4.67 | 7.36 | 6.32 | 3.65 | 5.55 | 7.79 | 8.25 | 2.11 | 2.92 | 1.37 | 1.37 | 0.599 | 2.02 | 0.0841 | 3.59 |
